# Assay results reported in paper PMC5540273 (PLoS ONE, 2017).
# Test system: SGK3
# Details: concentration: 1 μM, replicates: in singlicate; n = 1
# 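Further: KINOMEscan kinase panel screen.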
row,SMILES,%Inh
1,O=C(NCCCN1CCCC1=O)c1cnc(NCc2cc(Cl)ccc2Cl)nc1NC1CCNCC1,0%
2,Cn1cc(-c2ccc3c(c2)CCN3C(=O)Cc2cccc(C(F)(F)F)c2)c2c(N)ncnc21 [GSK2606414],21%
3,CN1c2ccc(-c3ccc(C(=O)NCCO)cc3)cc2-c2[nH]ncc2S1(=O)=O,0%
4,CSc1nn2c(=O)cc(N3CCOCC3)nc2n1Cc1cccc(Cl)c1Cl [GSK2347225],1%
5,Cc1cccc(-c2nc(Nc3ccc4[nH]nnc4c3)c3ccccc3n2)n1 [GW867587],0%
6,O=C(CCO)NCCn1ccc2ncnc(Nc3ccc(Oc4cccc(C(F)(F)F)c4)c(Cl)c3)c21,0%
7,Cc1ccc(O)cc1Nc1cc(C(F)(F)F)nc2ccc(-c3ccncc3)cc12 [GW630823],0%
8,CCC(CC)(CC)n1cnc2c(N)ncnc21 [SKF-97620],15%
9,Fc1cccc(COc2ccc(Nc3ncnc4cc[nH]c34)cc2Cl)c1,40%
10,Fc1ccc(-c2ncn(CCCNCc3ccccc3)c2-c2ccncc2)cc1,0%
11,COc1ccc(Nc2nccc(N3CCC(NC(=O)Nc4ccc5c(c4)OCO5)C3)n2)cc1 (stereo not drawn) [GSK1379745],6%
12,CSc1ccc(NC2=C(c3ccccc3Cl)C(=O)NC2=O)cc1 [SB-342411],14%
13,FC(F)(F)c1ccc(-c2cc(-c3c[nH]nc3-c3ccccn3)ccn2)cc1 [GW599550],12%
14,O=C(Nc1n[nH]c2nc(-c3ccco3)c(Br)cc12)c1ccc(CN2CCCC2)cc1.O=C(O)[C@H](O)[C@@H](O)C(=O)O [SB-742352],0%
15,Clc1cc(Nc2ncnc3cc[nH]c23)ccc1OCc1ccccn1,28%
16,COc1ccc(NC(=O)Nc2ccc(C)c(-c3ccc(C(=O)Nc4ccncc4)cc3)c2)cc1 [GSK1398475],10%
17,Fc1ccc(Nc2nccc(-c3c(-c4ccc(Cl)cc4)nn4ncccc34)n2)cc1F [GW829058],3%
18,Nc1nc(-c2ccc3c(N)n[nH]c3c2)cc(N2CCC[C@@H](C(=O)Nc3ccccc3)C2)n1.O=C(O)C(F)(F)F.O=C(O)C(F)(F)F [GSK2288359],8%

row,SMILES,%Inh
1,CS(=O)(=O)CCNCc1nc(-c2ccc3ncnc(Nc4ccc(OCc5cccc(F)c5)c(Cl)c4)c3c2)cs1.Cl [GW583340],0%
2,Cl.Cl.c1ccc(-c2cc3ccncc3cc2OC2CCNCC2)cc1 [GSK1122999],11%
3,COC(=O)c1c(-c2ccccc2)c2cc(Cl)ccc2c(=O)n1Cc1ccc(S(C)(=O)=O)cc1,9%
4,OCCOCCn1ccc2ncnc(Nc3ccc(Oc4cccc(Cl)c4)c(Cl)c3)c21,0%
5,CC(C)(C)c1ccc(-n2cnc3c(N)ncnc32)cc1 [SKF-97263],15%
6,CNc1nccc(-c2c(-c3ccc(F)cc3)ncn2CCCN2CCOCC2)n1 [SB-222516],44%
7,CN1CCC(n2cnc(-c3ccc(F)cc3)c2-c2ccnc(NC3CCNCC3)n2)CC1 [SB-229482],0%
8,CC(C)(C)OC(=O)NC1CCCN(c2cc(-c3ccc4c(N)n[nH]c4c3)nc(N)n2)C1 (stereo not drawn) [GSK2286096],44%
9,Cl.Fc1ccccc1COc1ccc(Nc2ncnc3ccc(-c4nnc(C(F)(F)F)o4)cc23)cc1Cl [GW424170],0%
10,Clc1ccc(-c2cc(-c3c[nH]nc3-c3ccccn3)ccn2)cc1 [GW681251],6%
11,CC(C)N1CCC(n2cnc(-c3ccc(F)cc3)c2-c2ccnc(N)n2)CC1 [SB-223132],0%
12,FC(F)(F)c1cc(Nc2nccc(-c3c(-c4ccc(Cl)cc4)nn4ncccc34)n2)ccc1Cl [GW829351],0%
13,COc1cc2ncnc(Nc3ccc(OCc4ccccc4Br)c(Cl)c3)c2cc1OC.Cl [GI261590],0%
14,Clc1cccc(-c2nc(Nc3ccncc3)c3ccccc3n2)c1 [GW873004],0%
15,Cl.Cn1ccc(-c2cccc(Nc3ccnc4cc(-c5nccs5)ccc34)c2)n1 [GW525701],14%
16,COc1cc2c(Nc3cccc(NC(=O)c4ccccc4)c3)ncnc2cc1OCCCN1CCOCC1 [GSK223810],1%
17,N#Cc1ccc(Oc2ccc(Nc3ncnc4cc[nH]c34)cc2Cl)cc1,28%
18,Cn1ccc2ncnc(Oc3ccc(NC(=O)Nc4cccnc4)c(Cl)c3)c21,0%

# Test system: SGK
# Details: concentration: 1 μM, replicates: in singlicate; n = 1
row,SMILES,%Inh
1,O=C(NCCCN1CCCC1=O)c1cnc(NCc2cc(Cl)ccc2Cl)nc1NC1CCNCC1,0%
2,Cn1cc(-c2ccc3c(c2)CCN3C(=O)Cc2cccc(C(F)(F)F)c2)c2c(N)ncnc21 [GSK2606414],19%
3,CN1c2ccc(-c3ccc(C(=O)NCCO)cc3)cc2-c2[nH]ncc2S1(=O)=O,10%
4,CSc1nn2c(=O)cc(N3CCOCC3)nc2n1Cc1cccc(Cl)c1Cl [GSK2347225],0%
5,Cc1cccc(-c2nc(Nc3ccc4[nH]nnc4c3)c3ccccc3n2)n1 [GW867587],0%
6,O=C(CCO)NCCn1ccc2ncnc(Nc3ccc(Oc4cccc(C(F)(F)F)c4)c(Cl)c3)c21,0%
7,Cc1ccc(O)cc1Nc1cc(C(F)(F)F)nc2ccc(-c3ccncc3)cc12 [GW630823],14%
8,CCC(CC)(CC)n1cnc2c(N)ncnc21 [SKF-97620],0%
9,Fc1cccc(COc2ccc(Nc3ncnc4cc[nH]c34)cc2Cl)c1,23%
10,Fc1ccc(-c2ncn(CCCNCc3ccccc3)c2-c2ccncc2)cc1,30%
11,COc1ccc(Nc2nccc(N3CCC(NC(=O)Nc4ccc5c(c4)OCO5)C3)n2)cc1 (stereo not drawn) [GSK1379745],1%
12,CSc1ccc(NC2=C(c3ccccc3Cl)C(=O)NC2=O)cc1 [SB-342411],0%
13,FC(F)(F)c1ccc(-c2cc(-c3c[nH]nc3-c3ccccn3)ccn2)cc1 [GW599550],0%
14,O=C(Nc1n[nH]c2nc(-c3ccco3)c(Br)cc12)c1ccc(CN2CCCC2)cc1.O=C(O)[C@H](O)[C@@H](O)C(=O)O [SB-742352],17%
15,Clc1cc(Nc2ncnc3cc[nH]c23)ccc1OCc1ccccn1,31%
16,COc1ccc(NC(=O)Nc2ccc(C)c(-c3ccc(C(=O)Nc4ccncc4)cc3)c2)cc1 [GSK1398475],0%
17,Fc1ccc(Nc2nccc(-c3c(-c4ccc(Cl)cc4)nn4ncccc34)n2)cc1F [GW829058],18%
18,Nc1nc(-c2ccc3c(N)n[nH]c3c2)cc(N2CCC[C@@H](C(=O)Nc3ccccc3)C2)n1.O=C(O)C(F)(F)F.O=C(O)C(F)(F)F [GSK2288359],0%

row,SMILES,%Inh
1,CS(=O)(=O)CCNCc1nc(-c2ccc3ncnc(Nc4ccc(OCc5cccc(F)c5)c(Cl)c4)c3c2)cs1.Cl [GW583340],0%
2,Cl.Cl.c1ccc(-c2cc3ccncc3cc2OC2CCNCC2)cc1 [GSK1122999],0%
3,COC(=O)c1c(-c2ccccc2)c2cc(Cl)ccc2c(=O)n1Cc1ccc(S(C)(=O)=O)cc1,0%
4,OCCOCCn1ccc2ncnc(Nc3ccc(Oc4cccc(Cl)c4)c(Cl)c3)c21,0%
5,CC(C)(C)c1ccc(-n2cnc3c(N)ncnc32)cc1 [SKF-97263],2%
6,CNc1nccc(-c2c(-c3ccc(F)cc3)ncn2CCCN2CCOCC2)n1 [SB-222516],10%
7,CN1CCC(n2cnc(-c3ccc(F)cc3)c2-c2ccnc(NC3CCNCC3)n2)CC1 [SB-229482],0%
8,CC(C)(C)OC(=O)NC1CCCN(c2cc(-c3ccc4c(N)n[nH]c4c3)nc(N)n2)C1 (stereo not drawn) [GSK2286096],0%
9,Cl.Fc1ccccc1COc1ccc(Nc2ncnc3ccc(-c4nnc(C(F)(F)F)o4)cc23)cc1Cl [GW424170],0%
10,Clc1ccc(-c2cc(-c3c[nH]nc3-c3ccccn3)ccn2)cc1 [GW681251],0%
11,CC(C)N1CCC(n2cnc(-c3ccc(F)cc3)c2-c2ccnc(N)n2)CC1 [SB-223132],0%
12,FC(F)(F)c1cc(Nc2nccc(-c3c(-c4ccc(Cl)cc4)nn4ncccc34)n2)ccc1Cl [GW829351],0%
13,COc1cc2ncnc(Nc3ccc(OCc4ccccc4Br)c(Cl)c3)c2cc1OC.Cl [GI261590],4%
14,Clc1cccc(-c2nc(Nc3ccncc3)c3ccccc3n2)c1 [GW873004],6%
15,Cl.Cn1ccc(-c2cccc(Nc3ccnc4cc(-c5nccs5)ccc34)c2)n1 [GW525701],0%
16,COc1cc2c(Nc3cccc(NC(=O)c4ccccc4)c3)ncnc2cc1OCCCN1CCOCC1 [GSK223810],0%
17,N#Cc1ccc(Oc2ccc(Nc3ncnc4cc[nH]c34)cc2Cl)cc1,31%
18,Cn1ccc2ncnc(Oc3ccc(NC(=O)Nc4cccnc4)c(Cl)c3)c21,3%
